Reference: PubChem BioAssay (NCATS)
Results filed as inconclusive are left out. Active and inactive are the calls of the source. Calls come from the whole dose curve; as a rule, active = well fitted inhibition curve with a large enough effect; inconclusive = small, poorly fitted or top-dose-only effect, or effect the other way; inactive = flat fitted curve, though single readings scatter.

Test: qHTS for Inhibitors of Plasmodium falciparum (GB4) proliferation (AID 504315); note: nearly all actives have a fitted effect of over 50% in size
Settings: P. falciparum GB4 in erythrocytes, SYBR Green DNA, 72 h; series mostly up to 6.7 µM
From the text: Plasmodium falciparum is a virulent malarial parasite that kills 1-2 million people worldwide each year. Malaria not only inflicts tremendous suffering and morbidity on the human population, but has dramatically influenced the course of civilization with profound sociological and economic implications (Shah, S. 2010). Transmitted by mosquitoes, the sporozoite form of the parasite enters the blood stream to infect hepatocytes, where they become merozoites that infect red blood cells (erythrocytes). Within erythrocytes, merozoites begin a […] cycle of growth and division, after which the parasite is released to infect new red blood cells. Gametocytes, which form within erythrocytes as well, circulate in the bloodstream and are ingested by the mosquito, thereby completing the life cycle (see CDC website). To profile malarial lines for differential chemical responses and to identify inhibitors of malarial growth, an assay that measures P. falciparum growth and replication within erythrocytes was employed. This assay uses a DNA binding fluorescent dye (SYBR Green) to detect parasite DNA following cell lysis. Because mature erythrocytes lack DNA, only Plasmodium-derived DNA is detected. The P. falciparum line cp250, derived from a malarial isolate from Cambodia, (Mu, J., et al. 2010) was added to the panel of lines, Dd2, HB3, 7G8 and GB4 in this study. Laboratory of Assay Development and Screening Technology [ADST] and NIH Chemical Genomics Center [NCGC] Boston University, Chemistry Department, Center for Chemical Methodology and Library Development [CMLD-BU] NIH National Institute of Allergy and Infectious Diseases [NIAID]
ADST Assay Protocol Summary: The 1536-well SYBR Green viability assay was based on the method of Bennett et al (2004) and described previously in 1536-well format (Yuan J., et al. 2009). For screening 3 ul culture medium was dispensed into 1536 well black clear bottom plates (Aurora Biotechnologies) using a Multidrop Combi (Thermo Fisher Scientific Inc.), 23 nL compounds in DMSO were added by a pin transfer (Cleveland, P.H. and Koutz, P.J, 2005) using a pin tool-based delivery system (Kalypsys), and 5 ul of erythrocytes infected with P. falciparum one of five lines (cp250, Dd2, HB3, 7G8 or GB4, 0.3% parasitemia, 2.5% hematocrit final concentration) were added. The plates were incubated at 37C in a humidified incubator in 5% CO2 for 72 h, and 2 ul lysis buffer (20 mM Tris HCl, 10 mM EDTA, 0.16% saponin, 1.6% triton X, 10X SYBR Green I (supplied as 10,000X final concentration by Invitrogen) was added to each well. The plates were mixed for 25 sec with gentle shaking and incubated overnight at room temperature in the dark. The following morning, fluorescence intensity at 485(14) nm excitation and 535(25) nm emission wavelengths was measured on an EnVision (Perkin Elmer) plate reader. Plate reads were normalized relative to the control inhibitor (0.29 uM artemisinin) and vehicle (DMSO) wells present on each plate and then corrected by an algorithm using vehicle-only control plates at the beginning and end of the compound plate stack. References Shah, S. (2010). The Fever: how malaria has ruled humankind for 500,000 years. New York, Sarah Crichton Books. CDC web site, http://www.cdc.gov/malaria/about/biology/index.html Mu, J., Myers, R.A., Jiang, H., Liu, S., Ricklefs, S., Waisberg, M., Chotivanich, K., Wilairatana, P., Krudsood, S., White, N.J., et Plasmodium falciparum genome-wide scans for positive selection, recombination hot spots and resistance to antimalarial drugs Nature Genetics 2010, 42, pp 268-271 Bennett TN, Paguio, M., Gligorijevic, B., Seudieu, C., Kosar, A. D., Davidson, E., and Roepe, P. D. Novel, rapid, and inexpensive cell-based quantification of antimalarial drug efficacy Antimicrobial Agents Chemother. 2004, 48(5): pp 1807-10 Yuan J, Johnson RL, Huang RL, Wichterman J, Jiang HY, Hayton K, Fidock DA, Wellems TE, Inglese J, Austin CP, Su XZ. […]
Potency is the fitted concentration of half-maximal effect.

Potency, active:
CC1COc2ccccc2C1=O (stereo not given) 1900 nM
c1ccc(-c2nc(-c3cccc4ccccc34)c(Nc3ccc4ccccc4c3)o2)cc1 1510 nM
COC(=O)[C@@H]1CC[C@H](C)[C@@H](c2ccc(C)cc2)N1C(=O)c1ccc(C=NO[C@@H](C)c2cc(-c3c(C)cc(C)cc3C)no2)cc1 1690 nM

Potency, inactive:
CC1(OC(=O)CCc2ccccc2)C(=O)C=C2C=C(c3ccc(C#N)cc3)N(Cc3ccco3)C=C2C1=O (stereo not given)
CCOC(=O)OC[C@H]1O[C@H](c2ccccc2)C=C[C@H]1OC(=O)OCC
COC(=O)CCC(=O)OC1(C)C(=O)C=C2C=C(C3CC3)N(c3ccc(OC)cc3)C=C2C1=O (stereo not given)
CCCCC1=CC2=CC(=O)C(C)(OC(=O)CC)C(=O)C2=CN1c1ccncc1 (stereo not given)
O=C(NS(=O)(=O)c1ccc(F)cc1)O[C@@H]1C(=O)c2cc(Br)ccc2O[C@H]1c1ccc2c(c1)OCO2
COC(=O)CCCC1=CC2=CC(=O)C(C)(OC(=O)c3cccs3)C(=O)C2=CN1Cc1ccccc1 (stereo not given)
COC(=O)[C@@H]1[C@@H](C)N(CCc2cc(OC)c(OC)c(OC)c2)C(=O)N[C@H]1c1ccccc1
C[C@@H]1C[C@](C)(C(=O)c2ccc3ccccc3c2)C=C1c1ccc2ccccc2c1
CCOC(=O)CN1C(=O)N[C@@H](CCc2ccccc2)C(C(=O)OC)=C1C
C[C@H]1Cc2c(COc3ccccc3)nc3c(c2CO1)CN(S(=O)(=O)c1ccc(Cl)c2nonc12)CC3
COC(=O)C(C(=O)OC)[C@@H]1c2ccccc2[C@H]2C(=C[C@@H](C)[C@H]3C(=O)N(c4ccccc4)C(=O)[C@H]32)N1C(=O)OC
COC(=O)CCCC1=CC2=C(c3ccccc3)C(=O)C(C)(OC(=O)C3CCCC3)C(=O)C2=CN1C1CCCC1 (stereo not given)
COCOc1c2c(c(OCOC)c3c(OCOC)cccc13)C(=NNS(C)(=O)=O)C1=C2CCCC1
C[C@H]1Cc2c(COc3ccccc3)nc3c(c2CO1)CN(S(=O)(=O)c1ccc(C#N)cc1)CC3
COC(=O)C1=C(C(=O)OC)[C@@H]2Nc3ccccc3[C@@]23C[C@@H](C(=O)OC)N(C(=O)c2cccs2)C3=N1
C=CCN1c2ccccc2[C@]23C[C@@H](C(=O)OC)N(C(=O)COCc4ccccc4)C2=NC(C(=O)OC)=C(C(=O)OC)[C@H]13
COC(=O)CCC(=O)OC1(C)C(=O)C=C2C=C(C3CC3)N(C3CCCCC3)C=C2C1=O (stereo not given)
COC(=O)N[C@@H](c1ccccc1)[C@]1(C(=O)OC)CCCC1=O
COC(=O)CCC(=O)OC1(C)C(=O)C=C2C=C(C3CC3)N(CCN3CCOCC3)C=C2C1=O (stereo not given)
CC1(OC(=O)C2CCCC2)C(=O)C=C2C=C(c3ccsc3)N(c3ccc(CO)cc3)C=C2C1=O (stereo not given)
CC(C)(C)N1C(=O)[C@@H]2[C@H]3[C@H](O)[C@H](O)CC(=NOCc4ccccc4)[C@H]3CC[C@H]2C1=O
COc1ccc2c(c1)O[C@@H](c1cccc(C(F)(F)F)c1)[C@H](OC(=O)N[C@H]1CCCc3ccccc31)C2=O
C=CCN1c2ccccc2[C@]23C[C@@H](C(=O)OC)N(S(=O)(=O)c4c(C)noc4C)C2=NC(C(=O)OC)=C(C(=O)OC)[C@H]13
COC/C=C/C1=CC2=CC(=O)C(C)(OC(=O)c3cnc4ccccc4n3)C(=O)C2=CN1C1CCCC1 (stereo not given)
CC#CCN1c2ccccc2[C@]23CCC(=O)N(CCCOC(C)C)C2=NC(C(=O)OC)=C(C(=O)OC)[C@H]13
COC(=O)C1=C(C)N(Cc2ccco2)C(=O)N[C@@H]1c1ccco1
CCN1C(=O)N(C)[C@@H](c2ccccc2)C(C(=O)OC)=C1C
C#CCCCON=C1C[C@@H](O)[C@@H](O)[C@@H]2[C@H]3C(=O)N([C@@H](C)c4ccccc4)C(=O)[C@@H]3CC[C@H]12
CCCCC1=CC2=C(c3ccco3)C(=O)C(C)(OC(=O)c3ccc(OC)cc3)C(=O)C2=CN1C1CCCC1 (stereo not given)
CC(C)(C)OC(=O)NCCCC1=CC2=CC(=O)C(C)(OC(=O)c3cccs3)C(=O)C2=CO1 (stereo not given)
CCN1C(=O)N[C@@H](c2cccs2)C(C(=O)OC)=C1C
CC=Cc1cc2ccccc2c2c(C(=O)OC)c(C(=O)OC)c(C(=O)OC)n12
C/C=C/C1=Cc2ccccc2C(CC(=O)OC)N1C(=O)OC (stereo not given)
CCCCS(=O)(=O)N1C2=NC(C(=O)OC)=C(C(=O)OC)[C@@H]3N(C)c4ccccc4[C@]23C[C@H]1C(=O)OC
COC(=O)CCCC1=CC2=CC(=O)C(C)(OC(=O)CCc3ccccc3)C(=O)C2=CO1 (stereo not given)
COC(=O)CCCC1=CC2=C(c3ccccc3)C(=O)C(C)(OC(=O)C3CCCC3)C(=O)C2=CN1CC(C)C (stereo not given)
COC/C=C/C1=CC2=CC(=O)C(C)(OC(=O)c3cnc4ccccc4n3)C(=O)C2=CN1CCOC (stereo not given)
